Mdm2 MdmX PPI = inhibitors of human Mdm2/MdmX interaction; O15151+Q00987; SaOS-2 split-luciferase Mdm2/MdmX complementation, luminescence; inhibition, % at 8 µM; 3% of 330,000 active;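 active means inhibition of at least 50% at 8 µM in the primary screen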
Beta cell apopt = beta cell apoptosis inhibition | INS-1E cytokine-induced death, ATP luminescence, 48 h; percent of positive-control rescue, neutral wells zero | protection from apoptosis, % (test concentration not listed) | 0.8% of 300,000 active | AID 435005;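 active means Every replicate reaches about 75%, or at least half do and their mean reaches it too, limit read from the data; inconclusive means At least half of replicates reach the limit but their mean does not; inactive means Under half of replicates reach the limit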;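 further: 0% = cytokine-treated negative control wells and 100% = positive control rescue; higher means more ATP so stronger rescue from cytokine killing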
NR3A LBD binder = NR3A (human) ligand-binding domain modulation; 2.5% of 340,000 active; NR3A LBD differential scanning fluorimetry, Tm shift; 0% = protein alone, 100% = glycine-bound protein; Tm shift relative to glycine control, % at 25 µM;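 active means melting temperature shift of at least 10% of the positive control shift, at one fixed dose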
CSC inhib = blocks cancer stem cells | cancer stem cell-like cells viability, luminescence | inhibition, % at 7.5 µM | AID 2717 | 1.1% of 300,000 active; in the data active means inhibition above about 75%; inconclusive means no clear call, values can overlap the other calls; tested in HMLE shEcad cells
Gli-Sufu block = Gli-Sufu pathway antagonism; Sufu-KO-LIGHT fibroblasts, Gli luciferase reporter luminescence; inhibition, % at 5 µM; 0.74% of 340,000 active; AID 588413;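 active means inhibition above about 55%, limit read from the data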;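 further: 0% = DMSO-treated cells and 100% = wells with medium but no cells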
MPTP inh = permeability transition pore inhibition. isolated mouse mitochondria, Ca2+ swelling absorbance, 30 min. inhibition, % at 10 µM. 1.4% of 360,000 active. AID 602449;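 active means inhibition of 50% or more, scaled per plate between neutral and stimulator controls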;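 further: 0% = DMSO wells given calcium and 100% = 1 mM EGTA wells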
Mdm2 MdmX conf = human Mdm2/MdmX binding inhibition, confirmed; shares compounds with Mdm2 MdmX PPI; luminescent assay; inhibition, % at 8 µM; 55% of 10,000 active; AID 489028; in the data active means inhibition above about 40%
FLuc counter = full-length luciferase inhibition in Mdm2/MdmX counter-screen. SaOS-2 full-length luciferase counterscreen, luminescence. shares compounds with Mdm2 MdmX PPI. 77% of 6,200 active. AID 504607. inhibition, % at 8 µM;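 active means mean inhibition at 8 µM reaching about 37%, which flags the compound as non-specific, limit read from the data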;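 further: p53-null SaOS-2 cells with luciferase driven by a doxycycline-inducible promoter; compound on cells about two nights before reading with doxycycline added after day one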
Starred values were filed as active, the others as inactive; ? = inconclusive; / = not tested or not shown. This is a sample that favours compounds with a hit; in the whole collection about 6.6% have one here.

SMILES | Mdm2 MdmX PPI | Beta cell apopt | NR3A LBD binder | CSC inhib | Gli-Sufu block | MPTP inh | Mdm2 MdmX conf | FLuc counter
O=C(Nc1ccc(F)cc1F)c1csc(-c2ccccc2)n1 | -28.3 | / | -0.8 | 4.4 | -15.4 | 0.4 | / | /
COc1cc(/C=C2/SC(=S)N(CC(=O)NNC(=O)c3ccc(F)cc3)C2=O)cc(OC)c1OC | / | / | / | / | / | 0.5 | / | /
Cc1ccc(CNc2cc(-c3nn4c(C)nnc4s3)ccc2C)s1 | 41.0 | / | -3.4 | / | 16.0 | 3.4 | / | /
COc1ccc(-c2coc3cc4oc(=O)c5ccccc5c4cc23)cc1F | 75.0* | 20.4 | 6.7 | / | 42.1 | 2.6 | 55.2* | 57.9*
CC/C(=N/Nc1cccc(Cl)c1)c1cnnc(SC)n1 | 54.1* | -4.6 | -4.2 | -0.5 | -0.2 | 19.0 | 38.9 | 71.0*
CC(C)(CCO)Nc1ncnc2onc(-c3ccc(F)cc3)c12 | 14.7 | 7.6 | -2.4 | -14.7 | -4.8 | -0.7 | / | /
Cc1ccc2c(c1)N(C(=O)CCC(=O)N1CCOCC1)CCO2 | -11.8 | 0.8 | 0.3 | -12.3 | -15.2 | -1.4 | / | /
CCOC(=O)c1cccc(Nc2nc(-c3cccnc3)nc3ccccc23)c1 | 70.0* | 41.6 | 1.7 | 92.1* | 20.0 | 0.7 | 36.4 | /
CCOc1ccc(C(=O)Nc2cccc(-c3nc4cccnc4o3)c2)cc1Cl | 56.5* | -1.8 | 4.3 | 16.4 | 7.8 | 1.2 | 54.5* | 42.2*
COc1cc(/C=N/Nc2nc(Nc3ccccc3)nc(-n3nc(C)cc3C)n2)cc(OC)c1OC | 68.6* | 71.6 | -3.6 | 102.4* | 14.8 | 0.4 | 66.2* | 78.1*
CCOc1ccc(CCN2C(=S)N([C@@H](CC(C)C)CN3CCC[C@@H]3CN3C(=S)NC[C@@H]3CC(C)C)C[C@@H]2Cc2ccc(O)cc2)cc1 | / | / | / | / | / | 2.0 | / | /
Cn1cc(/C=C/C(=O)c2ccccc2)c2ccccc21 | -77.2 | / | 1.1 | 16.6 | -75.9 | 0.9 | / | /
COc1ccc2nc(C)cc(Nc3ccc(N4CCN(C)CC4)cc3)c2c1 | 99.0* | 72.7 | -9.7 | 22.0 | 8.9 | -0.3 | 89.6* | 36.5*
Cn1c(SCC(=O)Nc2cccc(S(=O)(=O)NC3=NCCCCC3)c2)nnc1-c1ccccc1 | -9.3 | 3.2 | 0.2 | -6.7 | 4.6 | 1.5 | / | /
CC(C)CCNC(=O)C1CC2Cn3c(nc4cc(Cl)c(Cl)cc43)C2N1C (centres undefined) | 9.9 | 4.3 | 0.6 | 9.6 | -11.9 | -3.1 | / | /
O=C(O)CCC(=O)N1N=C(c2ccccc2)CC1c1ccc2c(c1)OCO2 (centres undefined) | 8.1 | -5.8 | 0.9 | -8.2 | -15.8 | 0.0 | / | /
O=C(Nc1ccc(Oc2ncnc3cc(Cl)ccc23)nc1)c1cccs1 | 77.7* | 54.0 | 10.9* | 0.1 | 4.2 | 3.0 | 72.6* | 102.1*
Cc1ccc(-c2[nH][nH]c(=O)c(=O)c2N=Nc2ccccc2)cc1 | 60.9* | 7.8 | 0.1 | 3.4 | -9.4 | -0.9 | -2.3 | /
CCN1C(=O)c2cccc3c(NC(=O)C4CCCCC4)ccc1c23 | 55.0* | -9.2 | 3.7 | 6.4 | 14.0 | 0.5 | 24.4 | /
CCOc1cccc2sc(N(CCN(C)C)C(=O)/C=C/c3cccs3)nc12 | 65.5* | 17.0 | -7.6 | -0.2 | 17.7 | 3.2 | 25.8 | /
O=C(c1ccc2c(c1)N(Cc1cccc(Cl)c1)C(=O)c1ccccc1S2(=O)=O)N1CCN(c2ccccn2)CC1 | 64.7* | 15.0 | -0.7 | 28.3 | 8.5 | 1.8 | 20.2 | /
Oc1cccc(-c2nc3c4c(ncn3n2)-c2ccccc2CC42CCCC2)c1 | 58.3* | -4.5 | 37.0* | 111.4* | 5.3 | 10.8 | 7.2 | /
Oc1ccccc1-c1nnc(SCCN2CCOCC2)n1Cc1ccccc1 | 69.3* | 60.4 | -2.8 | 19.8 | 0.1 | 1.2 | 18.7 | /
CCc1sc2nc(SCC(=O)Nc3cc(C)on3)n(-c3cccc(OC)c3)c(=O)c2c1C | 91.6* | 46.3 | -1.9 | 13.7 | -4.2 | 0.2 | 65.6* | 76.7*
Cc1cc(N/N=C/c2ccccc2Cl)nc(NCc2ccccc2)n1 | 71.7* | 35.1 | -2.2 | 93.6* | 20.8 | 7.7 | 38.2 | /
CCOC(=O)c1sc(NC(=O)C2CC(=O)N(c3ccc(OCC)cc3)C2)nc1C (centres undefined) | 1.9 | -4.7 | 0.8 | 3.3 | -0.3 | 0.6 | / | /
COc1ccccc1Nc1nc(NCC(C)C)nc(N)c1[N+](=O)[O-] | 62.0* | / | -15.2 | 24.3 | -5.6 | 12.3 | 46.7* | 59.1*
CCN1C(=O)[C@@H]2[C@@H](c3ccc(SC4CCCCC4)cc3)N3CCC[C@@]3(C(=O)OC)[C@@H]2C1=O | 24.0 | 0.0 | 3.0 | -17.7 | -4.0 | 1.0 | / | /
CCS(=O)(=O)c1ncc(Cl)c(C(=O)Nc2ccc(S(=O)(=O)N3CCC(C)CC3)cc2)n1 | 100.4* | 107.8* | -6.2 | 118.3* | 20.9 | -2.5 | 100.2* | 51.8*

Screens as filed in PubChem.
